In ChEMBL document CHEMBL4513216, “Probing the Open Global Health Chemical Diversity Library for Multistage-Active Starting Points for Next-Generation Antimalarials” (ACS Infect Dis, 2020):
Screen size: about 65,000 compounds; about 2,100 (3.2%) showed an effect of 50% or more. The median lay at about -52%. For the sample, strong results were picked, then their nearest neighbours and some compounds at random.

These compounds were tested on Plasmodium falciparum (assay: Screen against P. falciparum Asexual Blood Stage (ABS), at 5uM). Conditions: tested at 5 uM.
Assay type: functional, Dd2

Going from `CN1CCN(C(=O)Cc2ccc(S(=O)(=O)C(F)F)cc2)CC1` to `NC(=O)CN1CCCN(C(=O)Cc2ccc(Br)cc2)CC1`, the INHIBITION falls from -85.3% to -114%.

Going from `NC1(C(=O)NCC2CCCN(Cc3ccccc3F)C2)CCCC1` (stereo not drawn) to `CS(=O)(=O)NCC1CCCN(Cc2ccccc2F)C1` (stereo not drawn), the INHIBITION rises from 85.6% to 89.2%.

Going from `CCN(C)S(=O)(=O)NCC1CCCN(Cc2ccccc2F)C1` (stereo not drawn) to `C[C@@H]1CN(Cc2ccco2)CCN1C(=O)Cc1ccccc1F`, the INHIBITION falls from 74.5% to -154%.

Compared with `Fc1ccccc1CN1CCCC2(CCN(c3ncccn3)C2)C1` (stereo not drawn), `COCCN1CCCC12CCN(c1ncccn1)CC2` is higher in INHIBITION: -15.8% for the first, -0.324% for the second.

First: COc1ncccc1CN1C[C@@H]2COC[C@]2(CNS(C)(=O)=O)C1
Second: COCCN1CC[C@]2(CN(Cc3cccnc3)C[C@H]2C)C1=O
The INHIBITION of the first is lower: -44.2% for the first, 25.1% for the second.

Compared with `Cc1c(C2N3CC4(C)CN2CC(C)(C3)C4=O)[nH]c(=O)[nH]c1=O` (stereo not drawn), `CCC12CN3CC(C)(CN(C1)C3c1[nH]c(=O)[nH]c(=O)c1C)C2=O` (stereo not drawn) is higher in INHIBITION: -53.4% for the first, -51.4% for the second.

Compared with `COc1cc(C2SCC(=O)Nc3ccsc32)cc(OC)c1O` (stereo not drawn), `Cc1n[nH]c2c1C(c1ccncc1)SCC(=O)N2` (stereo not drawn) is higher in INHIBITION: -46.5% for the first, -28% for the second.

Going from `CCN1CCC2(COCc3cnc(-c4cccnc4)nc32)C1` (stereo not drawn) to `c1cncc(-c2noc(CN3CCc4cncnc4C3)n2)c1`, the INHIBITION rises from -76.4% to 72.9%.

Going from `COCc1cncc2c1CCN(Cc1cccnc1)C2` to `CN1CCN(Cc2cccnc2)Cc2cccnc21`, the INHIBITION rises from -107% to -65.7%.

Compared with `O=C1C[C@@H]2CC[C@H](CN1)N2C1CCSCC1`, `COc1ccnc(N2C[C@H]3CC[C@@H](C2)N(CC2CC2)C3)n1` is higher in INHIBITION: -19.5% for the first, 4.16% for the second.

First: C[C@@H]1C[C@H]2CN(Cc3nccs3)C[C@H]2O1
Second: Cc1noc([C@@H]2C[C@H]3CN(Cc4cc(C)on4)C[C@H]3O2)n1
The INHIBITION of the first is higher: -77.8% for the first, -92.2% for the second.

First: Cc1cc(CN2CC[C@H]3C[C@H](c4nc(C5CC5)cs4)O[C@@H]3C2)no1
Second: CCS(=O)(=O)N[C@@H]1CN(Cc2cc(C)on2)C[C@@H]2CCCO[C@@H]21
The INHIBITION of the first is higher: -15.2% for the first, -96% for the second.

First: Nc1nc(N)c2c(n1)OC1(COCCN(Cc3nccs3)C1)C2 (stereo not drawn)
Second: COCCN1CCOCC2(C1)CN(C(=O)c1conc1C)CCO2 (stereo not drawn)
The INHIBITION of the first is lower: -134% for the first, -10.5% for the second.

Compared with `Cc1nc(CO[C@@H]2CN(Cc3ccccn3)[C@@H]3COC[C@@H]32)cs1`, `Cc1nc(CN2CCO[C@H]3[C@@H](Oc4ccccn4)CC[C@@H]32)cs1` is lower in INHIBITION: -6.87% for the first, -47% for the second.

Going from `c1cncc(OC[C@@H]2CCC[C@@]23CNCCO3)c1` to `c1cncc(COC[C@@H]2CCC[C@@]23CNCCO3)c1`, the INHIBITION falls from 67% to 23.4%.

Going from `c1ccc(COC[C@H]2CCC[C@@]23CNCCO3)nc1` to `c1ccc(COC[C@@H]2CCC[C@@]23CNCCO3)nc1`, the INHIBITION rises from 44.1% to 48.6%.

Compared with `c1cncc(COC[C@@H]2CCC[C@]23CNCCO3)c1`, `c1ccc(OC[C@@H]2CCC[C@@]23CNCCO3)nc1` is higher in INHIBITION: -12.9% for the first, 66.9% for the second.

Compared with `COc1cc(N2C[C@H]3CCN(CCN4CCCC4)C[C@H]3C2)ncn1`, `COc1cc(N2CCN(CC3CC3)c3nc(C)ccc3C2)ncn1` is lower in INHIBITION: -52.5% for the first, -65.6% for the second.

Compared with `Cc1cccc(CN2C[C@@H]3CN(Cc4ccoc4)CCO[C@@H]3C2)n1`, `Cc1ccc(CN2C[C@H]3OC(=O)N(Cc4ccccn4)[C@H]3C2)o1` is lower in INHIBITION: -60.3% for the first, -74.6% for the second.

Compared with `Cc1ccc(O[C@@H]2C[C@H]3CN(C(=O)Cc4ccccn4)CCN3C2)cc1`, `CSc1ccccc1C(=O)C1CCCN(Cc2ccccn2)C1` (stereo not drawn) is higher in INHIBITION: -77.2% for the first, -41.1% for the second.

Going from `CC(C)N1[C@H](CN2CCCC2)C[C@@H]2CN(Cc3ccoc3)CC[C@@H]21` to `CN1C(Cn2cccn2)C[C@@H]2CN(Cc3cccnc3)CC[C@@H]21` (stereo partly drawn), the INHIBITION falls from 76.2% to 11.2%.

Going from `CC(C)N1[C@H](Cn2cncn2)C[C@@H]2CN(c3ncccn3)CC[C@@H]21` to `CC(C)N1CCO[C@H]2CN(Cc3cc[nH]n3)C[C@H]21`, the INHIBITION falls from -58.2% to -62.4%.

First: CCc1noc(C(C)N2CCN(C)CC2)n1 (stereo not drawn)
Second: CN1CCN(c2ccc(CO)cc2F)CC1
The INHIBITION of the first is higher: -21% for the first, -62.7% for the second.

Compared with `Cc1ccc(C(=O)N2C[C@@H]3OCCN(CC4CCCC4)[C@@H]3C2)cn1`, `O=C([C@H]1CN(Cc2ccncc2)C[C@H]2OCC[C@@H]12)N1CCCCO1` is lower in INHIBITION: -30% for the first, -89.5% for the second.

Going from `c1ccc(-c2cc(CN3C[C@H]4CC[C@H]3C4)on2)cc1` to `c1ccc(-c2cc(CN3C[C@H]4CC[C@@H](C3)N(CC3CCC3)C4)on2)cc1`, the INHIBITION rises from 5.39% to 88.4%.

First: Cc1cnn(CC(C)NCc2ccncc2)c1 (stereo not drawn)
Second: Cc1cnn(CC(C)NCc2cccnc2)c1 (stereo not drawn)
The INHIBITION of the first is higher: 0.596% for the first, -41.2% for the second.

Going from `Cc1cnn(CCNCc2ccccc2OCc2cccnc2)c1` to `Cc1cnn(CCNCc2nccn2Cc2ccccc2)c1`, the INHIBITION rises from 71.5% to 83%.

First: Cc1cnn(CC(C)NCc2ccc(C#N)cc2)c1 (stereo not drawn)
Second: COc1cccc(CC(C)NC(=O)NCCc2cccnc2)c1 (stereo not drawn)
The INHIBITION of the first is lower: -64.7% for the first, -58.4% for the second.

First: O=C(c1ccno1)N1CC[C@@H]2CN(C3CCOCC3)CCO[C@@H]2C1
Second: CN1CC=C(c2noc(CCC(=O)N3CCOCC3)n2)CC1
The INHIBITION of the first is higher: -25% for the first, -132% for the second.

First: CC(C)(C)NC(=O)CNc1ccc(C#N)c(C(F)(F)F)c1
Second: COC(=O)NCC(=O)NCC(C)(C)c1cccc(Br)c1
The INHIBITION of the first is lower: -31.3% for the first, 84.6% for the second.

Going from `CCc1ocnc1C(=O)N1CCC2(CC1)OCC(C)O2` (stereo not drawn) to `O=C(Cc1cnc(-c2c(Cl)cccc2Cl)s1)N1CCC2(CC1)OCCO2`, the INHIBITION falls from -79.3% to -87.1%.

First: O=C1N(Cc2ccncc2)CCC12CCCNC2 (stereo not drawn)
Second: O=C1N(Cc2cccnc2)CCC12CCCNC2 (stereo not drawn)
The INHIBITION of the first is higher: -59.6% for the first, -85.5% for the second.

Going from `CC(C)CN1CCC2(CCCNC2)C1=O` (stereo not drawn) to `O=C1N(Cc2cccc(Cl)c2)CCC12CCCNC2` (stereo not drawn), the INHIBITION rises from 10.8% to 80.7%.

Compared with `O=C1N(Cc2cccc(F)c2)CCC12CCCNC2` (stereo not drawn), `O=C1N(Cc2ccc(Cl)cc2)CCC12CCCNC2` (stereo not drawn) is higher in INHIBITION: -20.3% for the first, 85.4% for the second.

First: CCc1ncc(CN(CCc2ccccc2)Cc2cccs2)cn1
Second: CCc1ccc(CN(CCN(C)C)Cc2ccc(C)s2)nc1
The INHIBITION of the first is lower: -80.9% for the first, 91.9% for the second.

Compared with `O=C(O)CN1CCC(F)(F)C2(CCN(c3ccccn3)C2)C1` (stereo not drawn), `O=C(c1c[nH]cn1)N1CCC(F)(F)C2(CCN(c3cccc(F)c3)C2)C1` (stereo not drawn) is higher in INHIBITION: -77.3% for the first, 86.2% for the second.

Going from `Cc1cc(C(=O)N2CCC3(CCN3Cc3ccc(F)cc3)C2)no1` (stereo not drawn) to `CCN1CCNC(=O)C12CCN(C(=O)c1ccccn1)CC2`, the INHIBITION falls from 4.88% to -86.3%.

Going from `COC(=O)NCCC(=O)NC(C)Cc1cccc(Br)c1` (stereo not drawn) to `COC(=O)NCCC(=O)NC(C)Cc1ccccc1Br` (stereo not drawn), the INHIBITION falls from -15.7% to -138%.

First: CCC(=O)NCC(=O)NCC(C)(C)c1cccc(Br)c1
Second: COC(=O)CNC(=O)c1cn(Cc2ccccc2F)nn1
The INHIBITION of the first is higher: 87.2% for the first, -63.8% for the second.

First: c1cc(CN2CCO[C@@H]3CNC[C@@H]32)cs1
Second: Cc1cccc(CN2C[C@H](NS(C)(=O)=O)[C@@H]3OCCC[C@@H]32)n1
The INHIBITION of the first is higher: -38.5% for the first, -121% for the second.

Compared with `COCC(=O)N1CC[C@H]2[C@H]1CCN2CC(C)C`, `CC(C)CN1CCCC1c1cc[nH]n1` (stereo not drawn) is higher in INHIBITION: -34.8% for the first, 91% for the second.

Going from `CC(C)c1ncc2c(n1)CN(CCCc1nc3ccccc3o1)CC2` to `CCC1(CC)Cc2ccccc2-c2nc(CN(C)C)nc(O)c21`, the INHIBITION rises from 70.3% to 74.6%.

First: Cc1noc(C)c1CN1CC[C@@H]2O[C@@H](COCC(C)C)CC[C@@H]21
Second: Cc1nn(C2CCCC2)c2c1C(c1ccc3c(c1)OCO3)SCC(=O)N2 (stereo not drawn)
The INHIBITION of the first is lower: -49.5% for the first, 6.36% for the second.

Going from `COc1ccc(C[C@H]2CNCC[C@@H]2OCC2CC2)cc1` to `COc1ccc(C[C@H]2CNCC[C@@H]2OC)cc1`, the INHIBITION falls from 82.2% to 78.3%.

Going from `O=C1CSC(c2ccc3c(c2)OCO3)c2cnn(C3CCCCC3)c2N1` (stereo not drawn) to `O=C1CSC(c2ccc(O)cc2)c2c(n(C3CCOCC3)[nH]c2=O)N1` (stereo not drawn), the INHIBITION falls from -33% to -92.3%.

Compared with `COc1ccc(CNCc2ccnc(N3CCCC3)c2)c(OC)c1`, `COc1ccc(OC)c(CNCc2ccnc(N3CCCCC3)c2)c1` is higher in INHIBITION: 73.6% for the first, 75.8% for the second.

Going from `CCC(O)CN1CCN(C(=O)Cc2ccc(OC)cc2OC)CC1` (stereo not drawn) to `CN1CCN(c2ccc(F)cc2C(N)=O)CC1`, the INHIBITION falls from -2.14% to -105%.

Compared with `c1cc(CNCc2ccnc(N3CCCC3)c2)c2c(c1)OCCCO2`, `CN1CCN(c2ccccc2CNC(=O)Cc2cccc(F)c2)CC1` is higher in INHIBITION: -20.5% for the first, 77.4% for the second.

First: CC[C@@H]1N(Cc2cccnc2)CCC[C@]12CCC(=O)N2C
Second: O=C1NC[C@H]2CN(Cc3ccccn3)CCN12
The INHIBITION of the first is lower: -25.2% for the first, -9.08% for the second.

Compared with `Cn1ncc2c(N3CCCC4(CCNC4)C3)nc(C(C)(C)C)nc21` (stereo not drawn), `CN1CCN(c2ccnc3c(F)cc(Br)cc23)CC1` is lower in INHIBITION: 38.2% for the first, 0.83% for the second.

First: CCNC(=O)CN1CCSC2(CCCCC2)C1
Second: CN1CCN(c2ccccc2CNC(=O)Cc2ccccc2F)CC1
The INHIBITION of the first is lower: -49.4% for the first, 77% for the second.

Going from `FC(F)CN1CCOC(Cn2cccn2)C1` (stereo not drawn) to `NC(=O)c1cccc2nc([C@H]3CCN(Cc4ccccn4)C3)[nH]c12`, the INHIBITION rises from -69.4% to 95.1%.

Going from `OCCN1CCC(CNCc2ccccc2OC(F)(F)F)CC1` to `CC(NCC1CCN(CCO)CC1)c1ccc(OC(F)(F)F)cc1` (stereo not drawn), the INHIBITION falls from 95.8% to 93.8%.

Going from `CC(NCC1CCN(CCO)CC1)c1ccc(C(F)(F)F)cc1` (stereo not drawn) to `CN1CCN(c2ccccc2NC(=O)NCCc2ccccc2)CC1`, the INHIBITION falls from 89.1% to 83.9%.
